Test results published in paper PMC12136788.
Numbering of substitutions follows the chain as printed. The full ranking holds about 5,800 sequences; the median of “enrichment r” is about 0.68, and the highest 2% start at about 11. The sample as a whole holds a higher share of the highest values than the screen did.

T1: UNK ZnF1-6 (called full-length) (human, UniProt Q9C0B0 30-357)
T1 sequence: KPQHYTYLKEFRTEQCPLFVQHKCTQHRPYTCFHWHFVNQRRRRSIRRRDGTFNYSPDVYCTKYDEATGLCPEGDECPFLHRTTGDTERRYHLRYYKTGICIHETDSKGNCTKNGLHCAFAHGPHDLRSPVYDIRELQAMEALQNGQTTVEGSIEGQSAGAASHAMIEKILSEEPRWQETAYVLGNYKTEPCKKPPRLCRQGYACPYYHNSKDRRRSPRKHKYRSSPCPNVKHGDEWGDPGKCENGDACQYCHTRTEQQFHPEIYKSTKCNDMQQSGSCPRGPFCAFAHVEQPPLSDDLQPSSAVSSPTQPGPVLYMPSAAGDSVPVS

B1: chr10:91630394:91630495:-|CDS|ENSG00000119938|unk|total|mutant (ssRNA)
RNA: GGGAGUUCUACAGUCCGACGAUCCUUGGACCUUAAUGAUAUCUCCUCUGCCUUAAAACACCACGAGGAGAAAAACUUGAUUUCCGAUUUCCCUCAGCCUUCAACCGAUUACUUAAGUUUCCGGAGCCACUUUCAGAAGAACUUCAACAGAGGAUUGAGCAUCA
B2: chr11:20048915:20049016:+|CDS|ENSG00000166833|unk|total|mutant (ssRNA)
RNA: GGGAGUUCUACAGUCCGACGAUCGAGCAGUGGGAGCAGCAGUCCUCUCUACAGCAAGAAUGUGGACCUCAACCAGUCUCCGCCCGCCUCCAGCCCCAGCUCAGCCCACUCGGCCCCUUCCAACAGCCUCACCUGGGGCACCAACAACAGAGGAUUGAGCAUCA
B3: chr1:178479239:178479534:-|three_prime_utr|ENSG00000188585|control|control|control (ssRNA)
RNA: GGGAGUUCUACAGUCCGACGAUCCAGUUUCUGUUUCAUGCAAUCUUCUCUGGAUUUUGAGUAAAUUUUAAUUUUUUAAUCCCUAGUAGAACAAGAUUAGGAAGAACUCGACAUGUGCCAAAAAGCACAGACCUACAACUAACACAACAGAGGAUUGAGCAUCA
B4: chr1:214641902:214642005:+|CDS|ENSG00000117724|unk|total|mutant (ssRNA)
RNA: GGGAGUUCUACAGUCCGACGAUCAGAAAUCAAUGUAAUUUUAAACCUCAGAUGGAUCUUGAAGUUAAAGAAAUUUCUCCCGACCGUUAUAAUGCGCAGUUGGUGCAAUCCGAAGCUAUGCUAAGAAAUAAGGAAUUAAAACUUCAACAGAGGAUUGAGCAUCA
B5: chr20:31664451:31666086:-|three_prime_utr|ENSG00000171552|control|control|control (ssRNA)
RNA: GGGAGUUCUACAGUCCGACGAUCAUGCAGCCCAUGCCCACCUGCCCAUCACAGGGUUGGGCCCAGAUCUGGUCCCUUGCAGCUAGUUUUCUAGAAUUUAUCACACUUCUGUGAGACCCCCACACCUCAGUUCCCUUGGCCUCACAACAGAGGAUUGAGCAUCA
B6: chr10:100209595:100209696:-|CDS|ENSG00000213341|unk|FALSE|unique (ssRNA)
RNA: GGGAGUUCUACAGUCCGACGAUCACUUCUUUCAGAGACAGGAAUUUCUCUGGAUCCUCGGAAACCAGCCUCUCAAUGUGUUCUAGAUGGAGUUGUAAGAAAAUUAAUUAUAAUAUCCCUAGAGUAUGUGAAAUCUAGAGGGAUCAACAGAGGAUUGAGCAUCA
B7: chr1:56708525:56708626:+|3pUTR|ENSG00000162409|unk|FALSE|unique (ssRNA)
RNA: GGGAGUUCUACAGUCCGACGAUCACCUUUCUCAAAUUCUUUUUGCCUCUAUUUAUUUUUGCAUUUCACCAACAGUGAUAAAAUAGUUAAAUGAAACAAAGCAAAGUAUCAACAGUCCCUUAAAUGAGAAUCCUUAUCUUUGAUCAACAGAGGAUUGAGCAUCA
B8: chr8:116643852:116643953:-|3pUTR|ENSG00000147677|unk|FALSE|unique (ssRNA)
RNA: GGGAGUUCUACAGUCCGACGAUCUGUUGUGAAUGAGGAAUUAGGAAUUAGGAGAAUGGUAGUACAUUGGGAAAAACAUAUUUUAGUAAUUUUUAUAUUUUAAAGAUAAUCACAGAUUUUGCUGUUUGUGCAUCACCAAAAUCACAACAGAGGAUUGAGCAUCA
B9: chr6:98868534:98874277:-|three_prime_utr|ENSG00000112234|control|control|control (ssRNA)
RNA: GGGAGUUCUACAGUCCGACGAUCAUUAAAAUUAAUGUGCUUUGUUGGGGUUUAAUUUUGGGAUUGGUUUUGGGUUUUGUUUUUAGUUGUUUUAAUGGUAAGAAUUAAGACAUUUGUAGAUUUUAAAGAAAAAUAUGAAAUUGUCAACAGAGGAUUGAGCAUCA
B10: chr8:80637648:80637749:-|3pUTR|ENSG00000164684|unk|FALSE|unique (ssRNA)
RNA: GGGAGUUCUACAGUCCGACGAUCUGCGCUUAGCUGCAAAGUGCCUGUCAGCAGCUCCAGGCACCAACAAGGUGCCCUUUUAUUAGACAAUUCCUGCCCGAACAUAACCAUAUUGCAGAUGAAAAUUUUCAAUAGAGAAUGACACAACAGAGGAUUGAGCAUCA
B11: chr16:11872726:11872856:-|3pUTR|ENSG00000103342|msi1_unk|FALSE|overlapping (ssRNA)
RNA: GGGAGUUCUACAGUCCGACGAUCACAUAAUUGCCUACAAUAAUGAAAACCUACAGGAAUUUUUUUAUUUUUCAUUUUCCCCUUAGGCAUAUUUAGUAUUUUUCCCCCAGGCAGAUCAUUCUGAGUGUGCGAGUGUGUGUGCACCAACAGAGGAUUGAGCAUCA
B12: chr9:83661418:83661519:-|3pUTR|ENSG00000135018|msi1|FALSE|unique (ssRNA)
RNA: GGGAGUUCUACAGUCCGACGAUCUAUAGUUGGGUGACCAGAUUUUGUCCUGCAUCUGUCCAGUUUAUUUGCUUUUUAAACAUUAGCCUAUGGUAGUAAUUUAUGUAGAAUAAAAGCAUUAAAAAGAAGCAAAUCAUUUGCACUCAACAGAGGAUUGAGCAUCA
B13: chr8:116643852:116643953:-|3pUTR|ENSG00000147677|unk|total|mutant (ssRNA)
RNA: B8 RNA with U41C, A42C, U48C, A49C, U59C, A60C, U83C, A84C
B14: chr5:132541444:132541810:-|three_prime_utr|ENSG00000113525|control|control|control (ssRNA)
RNA: GGGAGUUCUACAGUCCGACGAUCAAAUUGAUAUACUUUUUUCUUAUUUAACUUAACAUUCUGUAAAAUGUCUGUUAACUUAAUAGUAUUUAUGAAAUGGUUAAGAAUUUGGUAAAUUAGUAUUUAUUUAAUGUUAUGUUGUGUCAACAGAGGAUUGAGCAUCA
B15: chr12:81257974:81259660:-|three_prime_utr|ENSG00000139220|control|control|control (ssRNA)
RNA: GGGAGUUCUACAGUCCGACGAUCAUGACUUAUUAAAAGCUGAAAAAUGUGAUUUUUGGGGGGAGUCAGAUAUUACAUUUGAUUAGUUUACUACAAAUUGUAAUAAAAUGCUUAAGUCAUUUGAAUAAUAAACAUCAUCUACAUCAACAGAGGAUUGAGCAUCA

Biological target: T1, UNK ZnF1-6 (called full-length)
Assay: nsRBNS (natural sequence RNA bind-n-seq); RBNS binding buffer (assumed for nsRBNS): 25 mM Tris pH 7.5, 150 mM KCl, 3 mM MgCl2, 0.01% Triton X-100, 500 ug/ml BSA, 20 U/ml SUPERase-In, 4 C; UNK is unkempt and MSI1 is Musashi-1; names of the RNAs are library labels; protein concentration not given here; high values mean tight binding

Binder	binding signal
B1	0.273 enrichment R
B2	0.913 enrichment R
B3	0.449 enrichment R
B4	0.401 enrichment R
B5	1.85 enrichment R
B6	0.651 enrichment R
B7	0.947 enrichment R
B8	22.5 enrichment R
B9	12.9 enrichment R
B10	0.967 enrichment R
B11	11.3 enrichment R
B12	7.97 enrichment R
B13	0.568 enrichment R
B14	7.43 enrichment R
B15	0.956 enrichment R
